# Test results as given in the supplement of paper PMC4466140.
# Assays:
# Assay in all cases: SPOT peptide array binding signal intensity (averaged, normalized) (arbitrary units (background-subtracted, floor 0; scale differs between SH3 domains)); higher = stronger binding of the SH3 domain to the peptide
# AgAbp1 = biological target: AgAbp1
# Summary of the method: (§1)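 Binding signal refers to normalized, background-subtracted spot intensity averaged over replicates, expressed in arbitrary units that differ between domains. GST-fused SH3 domains from four yeast species were incubated at 10 μg/ml overnight at 4°C on cellulose membranes of synthetic 15-mer peptides with cysteines replaced by serines. Bound protein was detected with anti-GST antibody, an HRP anti-mouse secondary and luminol, and quantified with Genespotter.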
# AgBbc1 = biological target: AgBbc1
# Summary of the method: as §1
# AgBem1-D1 = biological target: AgBem1-D1
# Summary of the method: as §1
# AgBzz1-D1 = biological target: AgBzz1-D1
# Summary of the method: as §1
# AgBzz1-D2 = biological target: AgBzz1-D2
# Summary of the method: as §1
# AgCyk3 = biological target: AgCyk3
# Summary of the method: as §1
# AgFus1 = biological target: AgFus1
# Summary of the method: as §1
# AgHof1 = biological target: AgHof1
# Summary of the method: as §1
# AgHse1 = biological target: AgHse1
# Summary of the method: as §1
# AgLsb1 = biological target: AgLsb1
# Summary of the method: as §1
# AgLsb4 = biological target: AgLsb4
# Summary of the method: as §1
# AgMyo5 = biological target: AgMyo5
# Summary of the method: as §1
# AgNbp2 = biological target: AgNbp2
# Summary of the method: as §1
# AgRvs167 = biological target: AgRvs167
# Summary of the method: as §1
# AgSho1 = biological target: AgSho1
# Summary of the method: as §1
# AgSla1-D1-D2 = biological target: AgSla1-D1-D2
# Summary of the method: as §1
# AgSla1-D3 = biological target: AgSla1-D3
# Summary of the method: as §1
# CaAbp1-D1 = biological target: CaAbp1-D1
# Summary of the method: as §1
# CaAbp1-D2 = biological target: CaAbp1-D2
# Summary of the method: as §1
# CaBbc1 = biological target: CaBbc1
# Summary of the method: as §1
# CaBem1-D1 = biological target: CaBem1-D1
# Summary of the method: as §1
# CaBzz1-D1 = biological target: CaBzz1-D1
# Summary of the method: as §1
# CaBzz1-D2 = biological target: CaBzz1-D2
# Summary of the method: as §1
# CaCyk3 = biological target: CaCyk3
# Summary of the method: as §1
# CaFus1 = biological target: CaFus1
# Summary of the method: as §1
# CaHof1 = biological target: CaHof1
# Summary of the method: as §1
# CaHse1 = biological target: CaHse1
# Summary of the method: as §1
# CaLsb1 = biological target: CaLsb1
# Summary of the method: as §1
# CaLsb4 = biological target: CaLsb4
# Summary of the method: as §1
# CaMyo5 = biological target: CaMyo5
# Summary of the method: as §1
# CaNbp2 = biological target: CaNbp2
# Summary of the method: as §1
# CaRvs167 = biological target: CaRvs167
# Summary of the method: as §1
# CaRvs167-3 = biological target: CaRvs167-3
# Summary of the method: as §1
# CaSho1 = biological target: CaSho1
# Summary of the method: as §1
# CaSla1-D1-D2 = biological target: CaSla1-D1-D2
# Summary of the method: as §1
# CaSla1-D3 = biological target: CaSla1-D3
# Summary of the method: as §1
# ScAbp1 = biological target: ScAbp1
# Summary of the method: as §1
# ScBbc1 = biological target: ScBbc1
# Summary of the method: as §1
# ScBem1-D1 = biological target: ScBem1-D1
# Summary of the method: as §1
# ScBzz1-D1 = biological target: ScBzz1-D1
# Summary of the method: as §1
# ScBzz1-D2 = biological target: ScBzz1-D2
# Summary of the method: as §1
# ScCyk3 = biological target: ScCyk3
# Summary of the method: as §1
# ScFus1 = biological target: ScFus1
# Summary of the method: as §1
# ScHof1 = biological target: ScHof1
# Summary of the method: as §1
# ScHse1 = biological target: ScHse1
# Summary of the method: as §1
# ScLsb1 = biological target: ScLsb1
# Summary of the method: as §1
# ScLsb2 = biological target: ScLsb2
# Summary of the method: as §1
# ScLsb3 = biological target: ScLsb3
# Summary of the method: as §1
# ScLsb4 = biological target: ScLsb4
# Summary of the method: as §1
# ScMyo3 = biological target: ScMyo3
# Summary of the method: as §1
# ScMyo5 = biological target: ScMyo5
# Summary of the method: as §1
# ScNbp2 = biological target: ScNbp2
# Summary of the method: as §1
# ScPex13 = biological target: ScPex13
# Summary of the method: as §1
# ScRvs167 = biological target: ScRvs167
# Summary of the method: as §1
# ScSho1 = biological target: ScSho1
# Summary of the method: as §1
# ScSla1-D1-D2 = biological target: ScSla1-D1-D2
# Summary of the method: as §1
# ScSla1-D3 = biological target: ScSla1-D3
# Summary of the method: as §1
# SpAbp1-D1 = biological target: SpAbp1-D1
# Summary of the method: as §1
# SpBbc1 = biological target: SpBbc1
# Summary of the method: as §1
# SpBzz1-D1 = biological target: SpBzz1-D1
# Summary of the method: as §1
# SpBzz1-D2 = biological target: SpBzz1-D2
# Summary of the method: as §1
# SpCyk3 = biological target: SpCyk3
# Summary of the method: as §1
# SpHof1 = biological target: SpHof1
# Summary of the method: as §1
# SpHof1-2 = biological target: SpHof1-2
# Summary of the method: as §1
# SpHof1-3 = biological target: SpHof1-3
# Summary of the method: as §1
# SpHse1 = biological target: SpHse1
# Summary of the method: as §1
# SpLsb1 = biological target: SpLsb1
# Summary of the method: as §1
# SpLsb4 = biological target: SpLsb4
# Summary of the method: as §1
# SpMyo1 = biological target: SpMyo1
# Summary of the method: as §1
# SpNbp2 = biological target: SpNbp2
# Summary of the method: as §1
# SpPex13 = biological target: SpPex13
# Summary of the method: as §1
# SpRvs167 = biological target: SpRvs167
# Summary of the method: as §1
# SpSla1-D1-D2 = biological target: SpSla1-D1-D2
# Summary of the method: as §1
# SpSla1-D3 = biological target: SpSla1-D3
# Summary of the method: as §1
binder,measurement,setting,value
NMLKKKPLKKPLKRF,SPOT peptide array binding signal intensity,AgAbp1,2990
same,SPOT peptide array binding signal intensity,AgBbc1,12.5
same,SPOT peptide array binding signal intensity,AgBem1-D1,382
same,SPOT peptide array binding signal intensity,AgBzz1-D1,48
same,SPOT peptide array binding signal intensity,AgBzz1-D2,48
same,SPOT peptide array binding signal intensity,AgCyk3,1
same,SPOT peptide array binding signal intensity,AgFus1,450
same,SPOT peptide array binding signal intensity,AgHof1,75
same,SPOT peptide array binding signal intensity,AgHse1,924
same,SPOT peptide array binding signal intensity,AgLsb1,1
same,SPOT peptide array binding signal intensity,AgLsb4,84
same,SPOT peptide array binding signal intensity,AgMyo5,≤ 0
same,SPOT peptide array binding signal intensity,AgNbp2,275
same,SPOT peptide array binding signal intensity,AgRvs167,6.17
same,SPOT peptide array binding signal intensity,AgSho1,363
same,SPOT peptide array binding signal intensity,AgSla1-D1-D2,415
same,SPOT peptide array binding signal intensity,AgSla1-D3,10
same,SPOT peptide array binding signal intensity,CaAbp1-D1,2870
same,SPOT peptide array binding signal intensity,CaAbp1-D2,4760
same,SPOT peptide array binding signal intensity,CaBbc1,98.5
same,SPOT peptide array binding signal intensity,CaBem1-D1,268
same,SPOT peptide array binding signal intensity,CaBzz1-D1,208
same,SPOT peptide array binding signal intensity,CaBzz1-D2,225
same,SPOT peptide array binding signal intensity,CaCyk3,18
same,SPOT peptide array binding signal intensity,CaFus1,2320
same,SPOT peptide array binding signal intensity,CaHof1,≤ 0
same,SPOT peptide array binding signal intensity,CaHse1,226
same,SPOT peptide array binding signal intensity,CaLsb1,4.5
same,SPOT peptide array binding signal intensity,CaLsb4,506
same,SPOT peptide array binding signal intensity,CaMyo5,27.5
same,SPOT peptide array binding signal intensity,CaNbp2,438
same,SPOT peptide array binding signal intensity,CaRvs167,47.7
same,SPOT peptide array binding signal intensity,CaRvs167-3,44
same,SPOT peptide array binding signal intensity,CaSho1,612
same,SPOT peptide array binding signal intensity,CaSla1-D1-D2,586
same,SPOT peptide array binding signal intensity,CaSla1-D3,370
same,SPOT peptide array binding signal intensity,ScAbp1,1040
same,SPOT peptide array binding signal intensity,ScBbc1,1.5
same,SPOT peptide array binding signal intensity,ScBem1-D1,31
same,SPOT peptide array binding signal intensity,ScBzz1-D1,10
same,SPOT peptide array binding signal intensity,ScBzz1-D2,22
same,SPOT peptide array binding signal intensity,ScCyk3,28
same,SPOT peptide array binding signal intensity,ScFus1,648
same,SPOT peptide array binding signal intensity,ScHof1,0.25
same,SPOT peptide array binding signal intensity,ScHse1,1740
same,SPOT peptide array binding signal intensity,ScLsb1,1
same,SPOT peptide array binding signal intensity,ScLsb2,1
same,SPOT peptide array binding signal intensity,ScLsb3,340
same,SPOT peptide array binding signal intensity,ScLsb4,94
same,SPOT peptide array binding signal intensity,ScMyo3,2
same,SPOT peptide array binding signal intensity,ScMyo5,≤ 0
same,SPOT peptide array binding signal intensity,ScNbp2,552
same,SPOT peptide array binding signal intensity,ScPex13,194
same,SPOT peptide array binding signal intensity,ScRvs167,7
same,SPOT peptide array binding signal intensity,ScSho1,1720
same,SPOT peptide array binding signal intensity,ScSla1-D1-D2,616
same,SPOT peptide array binding signal intensity,ScSla1-D3,261
same,SPOT peptide array binding signal intensity,SpAbp1-D1,1740
same,SPOT peptide array binding signal intensity,SpBbc1,4.25
same,SPOT peptide array binding signal intensity,SpBzz1-D1,279
same,SPOT peptide array binding signal intensity,SpBzz1-D2,48.2
same,SPOT peptide array binding signal intensity,SpCyk3,7.5
same,SPOT peptide array binding signal intensity,SpHof1,134
same,SPOT peptide array binding signal intensity,SpHof1-2,26
same,SPOT peptide array binding signal intensity,SpHof1-3,804
same,SPOT peptide array binding signal intensity,SpHse1,772
same,SPOT peptide array binding signal intensity,SpLsb1,31.8
same,SPOT peptide array binding signal intensity,SpLsb4,388
same,SPOT peptide array binding signal intensity,SpMyo1,21.8
same,SPOT peptide array binding signal intensity,SpNbp2,536
same,SPOT peptide array binding signal intensity,SpPex13,73.5
same,SPOT peptide array binding signal intensity,SpRvs167,15.8
same,SPOT peptide array binding signal intensity,SpSla1-D1-D2,9
same,SPOT peptide array binding signal intensity,SpSla1-D3,106
